# Results from PubChem BioAssay AID602295 (Broad Institute, 2012).
# The source made the active and inactive calls.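 Rule for the calls: active = every separate test run called active, meaning the signal drops and a potency is fitted within twice the top valid dose; inconclusive = runs disagree, poor fit, or flat partial inhibition; inactive = all runs inactive, flat, opposite direction or too weak.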
# Biological target: Mitogen-activated protein kinase 3 (Homo sapiens) (UniProt P27361)
# Test: inhibition of MAPK3 kinase activity – biochemical, ADP-Glo luminescence, cherry pick, set 2, selectivity assay for Dyrk1A inhibitor NFAT project, dose response (AID 602295)
# Chain of Mitogen-activated protein kinase 3 (Homo sapiens) (P27361 whole entry, looked up): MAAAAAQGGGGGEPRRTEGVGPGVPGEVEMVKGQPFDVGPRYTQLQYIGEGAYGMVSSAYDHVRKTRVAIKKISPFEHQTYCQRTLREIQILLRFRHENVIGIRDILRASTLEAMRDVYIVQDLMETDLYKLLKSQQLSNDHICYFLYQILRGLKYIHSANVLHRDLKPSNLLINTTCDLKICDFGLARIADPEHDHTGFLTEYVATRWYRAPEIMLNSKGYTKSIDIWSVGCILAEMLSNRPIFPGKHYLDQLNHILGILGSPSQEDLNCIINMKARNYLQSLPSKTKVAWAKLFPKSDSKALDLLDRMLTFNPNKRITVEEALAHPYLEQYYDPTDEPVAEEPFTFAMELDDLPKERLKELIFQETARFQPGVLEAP
compound,measurement,value
COc1ccc2c(c1)[nH]c1c(C)nccc12,outcome,inactive
